The values below come from ChEMBL document CHEMBL4513146, “CO-ADD screening of Karazin Kharkiv National University (Ukraine) compounds”.

Measured potencies and affinities stand elsewhere.

The experiment has as its system Staphylococcus aureus. As to conditions: Concentration 32 ug.mL-1;; ASSAY_TEST Inhibition of Bacterial Growth; detection method Absorption (OD600); MEDIA CAMHB; plate type 384well; NBS; CORNING #3640; time 18 hr.
On to `CSc1cccc(NC(=O)Cn2nc3c(SCc4ccc(Cl)cc4)nccn3c2=O)c1`, for which the Inhibition (as a rule, the change of the read-out against control, counted positive when it falls) is -9.65%.

`O=C(Cn1nc2c(Oc3ccccc3)nccn2c1=O)Nc1ccc(F)cc1F`: the Inhibition stood at 6.01%.

For `COc1ccc(NC(=O)Cn2nc3c(Oc4ccccc4)nccn3c2=O)cc1`, the Inhibition worked out at 9.87%.

Turning to `Cc1ccc(NC(=O)Cn2nc3ccc(SC(C)C)nn3c2=O)c(C)c1`, the Inhibition is given as -3.52%.

Take `COc1ccc(-c2cc3c4nn(CC(=O)Nc5c(C)cc(C)cc5C)c(=O)n4ccn3n2)cc1`: the Inhibition was 9.75%.

With `O=c1n(Cc2nc(-c3ccc(F)cc3)no2)nc2ccc(-c3ccccc3)nn12`, the Inhibition stood at 3.21%.

Turning to `COc1ccc(N(Cc2ccccc2F)S(=O)(=O)c2ccc3nnc(C)n3c2)cc1`, the Inhibition came out at 8.97%.

Take `Cc1ccc(C)c(-c2cc3c4nnc(CCC(=O)NCCc5ccc(Cl)cc5)n4ccn3n2)c1`: the Inhibition was found to be 5.83%.

Consider `Cc1ccc(Oc2nccn3c(=O)n(CC(=O)Nc4cc(F)ccc4F)nc23)cc1`, for which the Inhibition was 15.96%.

Regarding `COc1ccc(NC(=O)Cn2nc3c(Sc4ccccc4)nccn3c2=O)cc1Cl`, the Inhibition was -4.6%.

Consider `Cc1cc(C)cc(Nc2nc(C)cc3nn(CC(=O)Nc4ccc(C)c(F)c4)c(=O)n23)c1`, for which the Inhibition worked out at 9.64%.

`COc1cc(OC)c(NC(=O)Cn2nc3ccc(Sc4ccc(C)cc4)nn3c2=O)cc1Cl`: the Inhibition was -4.96%.

Turning to `Cc1cc(Nc2ccc(F)cc2)nc2nn(CCc3ccccc3)c(=O)n12`, the Inhibition was 4.62%.

Regarding `C=Cc1ccc(CN(c2cccc(F)c2)S(=O)(=O)c2ccc3nnc(C)n3c2)cc1`, the Inhibition is on record as 2.75%.

Regarding `COC(=O)c1ccccc1NC(=O)Cn1nc2c3cc(-c4ccc(OC)cc4)nn3ccn2c1=O`, the Inhibition came to 11.07%.
